This note sets out measurements from the supplement of paper PMC9262897, “Low-cost anti-mycobacterial drug discovery using engineered E. coli” (Nature Communications, 2022).

SMILES strings stand for the structures. ± gives the standard deviation of the averaged measurements.

Holding throughout (experiment): growth (OD600 after 10 h); higher = more growth (less inhibition)
Assay [1] concerns E. coli TESEC Alr+ wild-type control. To be noted: compound 0.1 mM; raw OD600 reference: median of DMSO wells 0.241, cell-free background 0.041. The protocol:
(§1)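 TESEC Mtb Alr E. coli, or the Alr+ wild-type control, in 384-well plates with Prestwick library compounds at 0.1 mM and 1% DMSO, across arabinose induction levels of 1E3 to 1E7 nM. Growth is read as OD600 after 10 h at 37 °C in triplicate biological replicates.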

Assay [2] deals with E. coli TESEC Mtb Alr. To be noted: compound 0.1 mM. The protocol:
as §1

In the next assay the test system is E. coli TESEC Mtb Asd. To be noted: compound 0.1 mM. The protocol:
(§2)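 TESEC E. coli strains in which the native enzyme is deleted and replaced by arabinose-inducible Mtb Asd, DapB, CysH or TrpD, each grown in its selective medium. Strains were screened against the Prestwick library at 0.1 mM and 1% DMSO in 384-well format at low and high arabinose induction. Growth is read as OD600 after 10 h in triplicate.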

In assay [3] the test system is E. coli TESEC Mtb Alr. To be noted: compound 0.1 mM. How it is done:
(§3)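 TESEC Mtb Alr E. coli (ΔaraC ΔtolC ΔentC Δalr ΔdadX, arabinose-inducible Mtb Alr) or the Alr+ wild-type control strain, grown in defined M9-fructose medium without D-alanine in 96-well plates with Prestwick library compounds at 0.1 mM and 1% DMSO. Low Alr induction is 0.1 µM arabinose and high induction is 10 mM arabinose.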
This is another data set of the same source.

For assay [4], the system named is E. coli TESEC Alr+ wild-type control. The following applies: compound 0.1 mM; raw OD600 reference: median of DMSO wells 0.49, cell-free background 0.052. The protocol:
as §3

A further assay concerns E. coli TESEC Mtb DapB. The following applies: compound 0.1 mM. How it is done: as §2
Setting [5] is: arabinose 1000 nM, raw OD600 reference: median of DMSO wells 0.294, cell-free background 0.041.
Where [6] appears, read: arabinose 10000 nM, raw OD600 reference: median of DMSO wells 0.264, cell-free background 0.041.
Where [7] appears, read: arabinose 100000 nM, raw OD600 reference: median of DMSO wells 0.201, cell-free background 0.041.
Setting [8] is: arabinose 1000000 nM, raw OD600 reference: median of DMSO wells 0.193, cell-free background 0.041.
Setting [9] is: arabinose 10000000 nM, raw OD600 reference: median of DMSO wells 0.146, cell-free background 0.041.
[10] abbreviates: arabinose induction (level): High, raw OD600 reference: median of DMSO wells 0.331, cell-free background 0.041.
The mark [11] stands for this setting: arabinose induction (level): Low, raw OD600 reference: median of DMSO wells 0.417, cell-free background 0.041.
[12] abbreviates: arabinose 100 nM, raw OD600 reference: median of DMSO wells 0.413, cell-free background 0.052.
Setting [13] is: arabinose 10000000 nM, raw OD600 reference: median of DMSO wells […], cell-free background 0.052.

Turning to `NCC1(CC(=O)O)CCCCC1` [Gabapentin], the growth turned out to be 0.255 ± 0.0094 in assay [1]; 0.324 ± 0.013 with E. coli TESEC Mtb Alr [2] (setting [5]); 0.281 ± 0.011 in the assay on E. coli TESEC Mtb Alr [2] (setting [6]); 0.215 ± 0.021 in the assay on E. coli TESEC Mtb Alr [2] (setting [7]); 0.184 ± 0.003 with E. coli TESEC Mtb Alr [2] (setting [8]); 0.156 ± 0.0041 with E. coli TESEC Mtb Alr [2] (setting [9]). Besides, the growth in the assay with E. coli TESEC Mtb Asd (setting [10]) worked out at 0.478 ± 0.023; with E. coli TESEC Mtb Asd (setting [11]) it was 0.399 ± 0.044; in the assay on E. coli TESEC Mtb Alr [3] (setting [12]) it was 0.401 ± 0.02; in the assay with E. coli TESEC Mtb Alr [3] (setting [13]), 0.325 ± 0.022.

On to `O=c1[nH]c2ccccc2n1C1CCN(CCCC(c2ccc(F)cc2)c2ccc(F)cc2)CC1` [Pimozide], for which the growth worked out at 0.164 ± 0.013 in assay [1]; 0.243 ± 0.0073 with E. coli TESEC Mtb Alr [2] (setting [5]); 0.2629 ± 0.0026 with E. coli TESEC Mtb Alr [2] (setting [6]); 0.226 ± 0.045 in the assay with E. coli TESEC Mtb Alr [2] (setting [7]); 0.106 ± 0.0046 in the assay on E. coli TESEC Mtb Alr [2] (setting [8]); 0.142 ± 0.004 in the assay with E. coli TESEC Mtb Alr [2] (setting [9]). Besides, the growth with E. coli TESEC Mtb Asd (setting [10]) amounted to 0.209 ± 0.024; with E. coli TESEC Mtb Asd (setting [11]), 0.396 ± 0.015; in assay [4], 0.52 ± 0.043; with E. coli TESEC Mtb Alr [3] (setting [12]) it was 0.417 ± 0.0074; in the assay on E. coli TESEC Mtb Alr [3] (setting [13]) it was 0.307 ± 0.034.

In the case of `C=C1C[C@@H]2[C@H](CC[C@]3(C)C(=O)CC[C@@H]23)[C@@]2(C)C=CC(=O)C=C12` [Exemestane], the growth worked out at 0.113 ± 0.0025 in assay [1]; 0.1298 ± 0.0011 in the assay on E. coli TESEC Mtb Alr [2] (setting [5]); 0.165 ± 0.0017 with E. coli TESEC Mtb Alr [2] (setting [6]); 0.108 ± 0.0018 with E. coli TESEC Mtb Alr [2] (setting [7]); 0.0722 ± 0.0026 in the assay with E. coli TESEC Mtb Alr [2] (setting [8]); 0.0997 ± 0.0036 in the assay on E. coli TESEC Mtb Alr [2] (setting [9]). The growth in the assay with E. coli TESEC Mtb Asd (setting [10]) was determined as 0.0993 ± 0.0088; in the assay on E. coli TESEC Mtb Asd (setting [11]), 0.147 ± 0.023; with E. coli TESEC Mtb Alr [3] (setting [12]), 0.379 ± 0.039; in the assay with E. coli TESEC Mtb Alr [3] (setting [13]) it was 0.129 ± 0.019.

Turning to `C[C@]12Cc3c[nH]nc3C[C@@H]1CC[C@@H]1[C@@H]2CC[C@@]2(C)[C@H]1CC[C@]2(C)O` [Stanozolol], the growth in assay [1] came to 0.184 ± 0.0086; in the assay with E. coli TESEC Mtb Alr [2] (setting [5]) it was 0.256 ± 0.0051; in the assay with E. coli TESEC Mtb Alr [2] (setting [6]), 0.245 ± 0.0053; in the assay with E. coli TESEC Mtb Alr [2] (setting [7]), 0.169 ± 0.023; with E. coli TESEC Mtb Alr [2] (setting [8]), 0.141 ± 0.0057; in the assay on E. coli TESEC Mtb Alr [2] (setting [9]), 0.139 ± 0.0021. Also, the growth in the assay with E. coli TESEC Mtb Asd (setting [10]) was determined as 0.157 ± 0.011; with E. coli TESEC Mtb Asd (setting [11]) it was 0.271 ± 0.051; with E. coli TESEC Mtb Alr [3] (setting [12]), 0.409 ± 0.0083; with E. coli TESEC Mtb Alr [3] (setting [13]) it was 0.278 ± 0.018.

Consider `CN1C[C@H](CNC(=O)OCc2ccccc2)C[C@@H]2c3cccc4c3c(cn4C)C[C@H]21` [Metergoline], for which the growth stood at 0.0409 ± 0.00056 in assay [1]; 0.0429 ± 0.0039 with E. coli TESEC Mtb Alr [2] (setting [5]); 0.04017 ± 0.00032 in the assay with E. coli TESEC Mtb Alr [2] (setting [6]); 0.0428 ± 0.00093 in the assay on E. coli TESEC Mtb Alr [2] (setting [7]); 0.0401 ± 0.00017 in the assay with E. coli TESEC Mtb Alr [2] (setting [8]); 0.0432 ± 0.0024 in the assay on E. coli TESEC Mtb Alr [2] (setting [9]). In addition, the growth was 0.0522 ± 0.002 with E. coli TESEC Mtb Asd (setting [10]), 0.0487 ± 0.0029 in the assay on E. coli TESEC Mtb Asd (setting [11]), 0.278 ± 0.2 in the assay on E. coli TESEC Mtb Alr [3] (setting [12]) and 0.05077 ± 0.00012 with E. coli TESEC Mtb Alr [3] (setting [13]).

Regarding `C[C@]12CCC(=O)C=C1CC[C@@H]1[C@@H]2C(=O)C[C@]2(C)C(=O)CC[C@@H]12` [Adrenosterone], the growth in assay [1] stood at 0.212 ± 0.0061; with E. coli TESEC Mtb Alr [2] (setting [5]), 0.273 ± 0.015; in the assay with E. coli TESEC Mtb Alr [2] (setting [6]), 0.245 ± 0.0058; in the assay on E. coli TESEC Mtb Alr [2] (setting [7]) it was 0.163 ± 0.0036; with E. coli TESEC Mtb Alr [2] (setting [8]), 0.131 ± 0.011; in the assay with E. coli TESEC Mtb Alr [2] (setting [9]), 0.123 ± 0.0015. Further, the growth is 0.256 ± 0.03 in the assay on E. coli TESEC Mtb Asd (setting [10]), 0.445 ± 0.023 in the assay on E. coli TESEC Mtb Asd (setting [11]), 0.406 ± 0.014 with E. coli TESEC Mtb Alr [3] (setting [12]) and 0.2946 ± 0.0019 in the assay on E. coli TESEC Mtb Alr [3] (setting [13]).

With `OC(c1ccccc1)(c1ccccc1)C1CCNCC1` [Azacyclonol], the growth in assay [1] amounted to 0.222 ± 0.014; with E. coli TESEC Mtb Alr [2] (setting [5]), 0.294 ± 0.011; in the assay with E. coli TESEC Mtb Alr [2] (setting [6]), 0.269 ± 0.0093; in the assay on E. coli TESEC Mtb Alr [2] (setting [7]) it was 0.2264 ± 0.00067; with E. coli TESEC Mtb Alr [2] (setting [8]), 0.166 ± 0.0076; in the assay on E. coli TESEC Mtb Alr [2] (setting [9]) it was 0.136 ± 0.0054. The growth was 0.296 ± 0.07 in the assay with E. coli TESEC Mtb Asd (setting [10]); 0.442 ± 0.019 with E. coli TESEC Mtb Asd (setting [11]); 0.185 ± 0.013 with E. coli TESEC Mtb DapB (arabinose induction (level): High, raw OD600 reference: median of DMSO wells […], cell-free background 0.041); 0.213 ± 0.036 in the assay with E. coli TESEC Mtb DapB (arabinose induction (level): Low, raw OD600 reference: median of DMSO wells 0.227, cell-free background 0.041); 0.412 ± 0.011 with E. coli TESEC Mtb Alr [3] (setting [12]); 0.333 ± 0.035 with E. coli TESEC Mtb Alr [3] (setting [13]).
